Laboratory results as given in PubChem BioAssay AID463173 (ICCB-Longwood Screening Facility, Harvard Medical School, 2010).
The campaign covered roughly 52,000 compounds. About 4,300 (8.3%) were called active. This is one part of a sample in which actives are shown more often than they occur. Rule as the data show it: active = survival mostly below about 52% (no sharp cut-off); inactive = mostly above about 56%.

The molecules below were run on DeltatarO mutant (assay: S. aureus survival, RN4220 and DeltatarO strains – OD600, teichoic acid synthesis inhibitors, primary screen (AID 463173)). Settings: S. aureus RN4220 wild type/DeltatarO growth, OD600, 18 h, hits give low values, screened at 18.75 µg/mL (by protocol).
`CCOc1ccccc1N(CC)C(=O)c1cc2ccc3cccnc3c2[nH]1` was tested, and the survival was 102% (inactive). With `Cc1ccc(N(Cc2cccs2)C(=O)c2ccc(Br)o2)cc1` the survival was 73% (inactive). In the case of `CCCc1cc(N2CCN(c3cc(Cl)ccc3C)CC2)n2cnnc2n1`, the survival is reported as 30% (active). `COc1cc(C(=O)Nc2ccc(OCc3cc(=O)n4ccc(C)cc4n3)cc2)cc(OC)c1OC` was tested, and the survival was 8% (active). For `Cc1c(Cl)cccc1NS(=O)(=O)c1ccc(NS(=O)(=O)c2ccc3c(c2)OCCO3)cc1`, the survival was 13% (active). In the case of `Cc1cc(=O)oc2ccccc12`, the survival is reported as 83% (inactive). With `CCOc1cc(CNc2ccc(O)cc2)cc(Cl)c1OCc1ccccc1` the survival was 1% (active). `CC(C)c1ccc(NC(=O)C(Cc2ccccc2)n2cccc2)cc1` (stereo not given) was tested, and the survival was 23% (active). With `Cc1cccc(C)c1Nc1c(-c2ccsc2)nc2ccccn12` the survival was 43% (inactive). For `CC1CCc2onc(C(=O)N3CCN(c4cccc(Cl)c4)CC3)c2C1` (stereo not given), the survival was 69% (inactive). With `C=CCNC(=O)Cc1c(O)c2ccccc2[nH]c1=O` the survival was 101% (inactive). `Cc1cccc(CNC(=O)c2ccc(C)c(-n3c(C)nc4cccnc43)c2)c1` was tested, and the survival was 67% (inactive). For `CC(=O)Nc1ccc(S(=O)(=O)N2CCC(N3CCN(Cc4ccc(C)cc4)C(=O)C3=O)CC2)cc1`, the survival was 83% (inactive). `COc1cccc(-c2ccc(-c3noc(-c4ccccc4Br)n3)c(OC)n2)c1` was tested, and the survival was 37% (inactive). For `CCOc1ccc(NC(=O)C(=O)NCCc2sc(-c3ccc(C)cc3)nc2C)cc1`, the survival was 79% (inactive). For `Cc1cccc(C)c1NC(=O)Cn1cc(S(=O)(=O)Cc2ccc(F)cc2)c2ccccc21`, the survival was 78% (inactive). For `Cc1cc(C)c2c(=O)cc(C(=O)NCCc3ccc(S(N)(=O)=O)cc3)oc2c1`, the survival was 61% (inactive). `Cc1ccc2[nH]c(=O)c(CN(C(=O)c3cccc(Cl)c3)C(C)(C)C)cc2c1` was tested, and the survival was 94% (inactive). In the case of `CCOC(=O)c1ccc(NC(=O)CCCc2nc(-c3ccccc3Cl)no2)cc1`, the survival is reported as 36% (active). With `Cc1cccc(C)c1OCCCn1c(CCNC(=O)C2CCCCC2)nc2ccccc21` the survival was 1% (active). In the case of `O=C(NC1CC(=O)N(c2ccccc2)C1)c1ccc(S(=O)(=O)N2CCCCC2)cc1` (stereo not given), the survival is reported as 17% (active). For `COc1cc(OC)c(NC(=O)Nc2sc3nc4n(c(=O)c3c2C)CCC(C)CC4)cc1Cl` (stereo not given), the survival was 85% (inactive). With `CCn1c2ccccc2c2nnc(SCCN3CCCCC3)nc21` the survival was 82% (inactive). In the case of `CCc1c(C)[nH][n+]2cnn(Cc3ccc(Cl)cc3)c2c1=O`, the survival is reported as 89% (inactive). With `O=C(CSc1nccn1Cc1ccc(F)cc1)NCc1ccc(F)cc1` the survival was 71% (inactive). `CCCn1c(=O)c2sccc2n2c(CCCC(=O)Nc3ccc(Oc4ccc(Cl)cc4)cc3)nnc12` was tested, and the survival was 98% (inactive). For `COc1ccc(CNc2nc(-c3ccco3)nn2C(=O)CC(C)C)cc1`, the survival was 103% (inactive). With `COc1cccc(C(=O)Nc2ccc3nc(N4CCC(C)CC4)cc(C)c3c2)c1` the survival was 47% (inactive). With `COc1ccc(OC)c(NC(=O)COCc2cc(-c3ccco3)on2)c1` the survival was 49% (inactive). In the case of `CCc1nnc(NC(=O)c2ccc(S(=O)(=O)N3CCc4ccccc4C3)cc2)s1`, the survival is reported as 83% (inactive). In the case of `Cc1ccc(NC(=O)c2ccc3nc(Cc4ccccc4)oc3c2)cc1F`, the survival is reported as 25% (active). For `CS(=O)(=O)c1ncc(N(Cc2ccco2)Cc2cccs2)c(C(=O)Nc2ccccc2F)n1`, the survival was 41% (active). In the case of `Cc1ccc(S(=O)(=O)N2CCc3cc(C(=O)Nc4c(F)cccc4F)ccc32)cc1`, the survival is reported as 64% (inactive). With `COc1ccc(C)cc1NC(=O)c1c(C(=O)Nc2cccc(C)c2C)sc2nc(C)cc(=O)n12` the survival was 61% (active). In the case of `CCCC(CCC)C(=O)Nc1cccc(-c2cn3cccnc3n2)c1`, the survival is reported as 83% (inactive). With `Nc1nonc1-c1nc2ccccc2n1CCn1c(-c2nonc2N)nc2ccccc21` the survival was 82% (inactive). In the case of `CCCCN(CCCC)CCNC(=O)CN1C(=O)CSc2ccc(S(=O)(=O)N3CCOCC3)cc21`, the survival is reported as 92% (inactive). With `CCOc1ccc(-c2cc(C(=O)N3CCN(c4cc(Cl)ccc4C)CC3)c3ccccc3n2)cc1` the survival was 58% (inactive). In the case of `COC(=O)c1cc2sc(Cl)cc2n1Cc1nc(-c2ccccc2C)oc1C`, the survival is reported as 78% (inactive). `Cc1ccccc1CNC(=O)Cn1nc(C)c2nn(-c3ccc(Cl)cc3)c(C)c2c1=O` was tested, and the survival was 37% (active). With `Cc1cccc(NC(=O)c2sc(-n3nc(C)c(CCC(C)C)c3C)nc2C)c1` the survival was 53% (inactive). With `O=C1CC(c2c(Cl)cccc2Cl)c2c(ccc3ccccc23)N1` (stereo not given) the survival was 73% (inactive). In the case of `CCOc1ccccc1NC(=O)C1CCN(S(=O)(=O)c2cccc3nonc23)CC1`, the survival is reported as 74% (inactive). With `CN(C(=O)CSc1nc2ccccc2n1CC(=O)NCc1ccc(F)cc1)c1ccc(F)cc1` the survival was 128% (inactive). `CCOC(=O)c1c(C)[nH]c(C)c1S(=O)(=O)N1CCCC(C(=O)Nc2ccc(C)c(N(C)C)c2)C1` (stereo not given) was tested, and the survival was 88% (inactive). For `CCOC(=O)Cc1ccc(NC(=O)NCc2cccn2Cc2ccccc2)cc1`, the survival was -4% (active). For `COc1cc(C2CC(=O)c3cnc(N4CCN(CCO)CC4)nc3C2)cc(OC)c1OC` (stereo not given), the survival was 92% (inactive). `CCC1=Nc2cc(C(=O)N3CCC(C)CC3)ccc2Sc2ccc(C)cc21` was tested, and the survival was -4% (active). `CCOc1cc(C(=O)Nc2ccc3c(c2)n(C)c(=O)c(=O)n3C)cc(OCC)c1OCC` was tested, and the survival was 84% (inactive). `COC(=O)c1ccccc1NC(=O)NCCc1c(C)nn(C)c1C` was tested, and the survival was 86% (inactive). In the case of `COc1cc(C2CC(=O)N(c3ccccc3)C3=C2C(=O)OC3)cc(OC)c1OC` (stereo not given), the survival is reported as 72% (inactive). `CS(=O)(=O)N1CCc2cc(C(=O)Nc3cccc(F)c3)ccc21` was tested, and the survival was 68% (inactive). In the case of `Cc1ccc(NC(=O)CSc2nc(-c3ccco3)nc3cc(=O)[nH]n23)cc1C`, the survival is reported as 135% (inactive). With `O=C1c2ccccc2-c2onc3c(Br)cc(NC4CCCCC4)c1c23` the survival was 101% (inactive). In the case of `COc1ccc2c(CNCc3cccs3)c(C(=O)O)n(Cc3ccc(C)cc3)c2c1`, the survival is reported as 77% (inactive). `Cc1ccc(-n2ncc(C(=O)N3CCN(c4cccc(C)c4C)CC3)c2C2CCNCC2)c(C)c1` was tested, and the survival was 83% (inactive). `COc1ccc(C2c3c(-c4ccc(F)cc4)n[nH]c3C(=O)N2c2ccccc2)cc1OC` (stereo not given) was tested, and the survival was 124% (inactive). For `CCOc1cc(C(=O)N2CCn3c4c(c5cc(C)ccc53)CCCC42)cc(OCC)c1OCC` (stereo not given), the survival was 56% (inactive). `COC(=O)c1cc2oc3ccccc3c2n1Cc1c(F)cccc1Cl` was tested, and the survival was 118% (inactive). For `COC(=O)c1cccc(Nc2c(-c3ccc(OC)cc3)nc3nc[nH]n23)c1`, the survival was 64% (inactive). For `CCN(C(=O)CSc1ncc(S(=O)(=O)c2ccc(C)c(Cl)c2)c(=O)[nH]1)c1cccc(C)c1`, the survival was 99% (inactive). For `CC1CCN(C(=O)c2cc(-c3ccc(Br)cc3)on2)CC1`, the survival was 51% (inactive). For `Cc1ccc(Cn2c(=O)n(CCc3ccccc3)c(=O)c3c(C)c(C)sc32)cc1`, the survival was 24% (inactive). For `CCN(CC)CCCNC(=O)Cn1ncc2c3ccccc3n(Cc3ccccc3)c2c1=O`, the survival was 95% (inactive). In the case of `O=C(Nc1sc2c(c1C(=O)NCC1CCCO1)CCC2)c1cc(=O)c2ccccc2o1` (stereo not given), the survival is reported as 66% (inactive).
